# Laboratory results from PubChem BioAssay.
# Active and inactive are the calls of the source.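 Rule for the calls, unless noted: active = inhibition above 20% together with a positive visual image hit; inconclusive = visual image hit but inhibition not above 20%; inactive = no visual image hit.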
# Legend:
# [1] = inhibitors of TNFa-induced NFkB p65 translocation, primary screen, imaging, HUVEC, MLSMR starter and 10KST1 sets (AID 438); conditions: HUVEC TNFa-induced p65 nuclear translocation; cell count: measured here: nuclei count (cytotoxicity indicator), at 2.08 µM; inhibition: at 2 µM, stronger effect = higher value, 0% TNFa-plus-vehicle, 100% no-TNFa wells;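 note: compound added about 3h40 before a 20 min TNFalpha stimulation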;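 for inhibition: signal is the nuclear over cytoplasmic p65 intensity ratio per well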
# [2] = reduction of polyQ htt aggregates in cells – imaging, exon1htt(103Q)mCFP cells, high-content imaging, primary screen (AID 483;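 active = visual image review flags a hit and inhibition of aggregation exceeds 20%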;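 note: compound exposure lasted 3 days before fixation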;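 for nuclei count: percent of the per-plate median nuclei count of sample wells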); conditions: exon1htt(103Q)mCFP cell line, aggregate imaging, at 2 µM; inhibition of aggregation: stronger effect = higher value; nuclei count: measured here: cell count, toxicity
# [3] = endothelial E-selectin expression blockers – imaging, HUVEC, immunofluorescence, MLSMR starter and 10KST1 sets, primary screen (AID 487;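 active = visually confirmed hit in the image check and inhibition above 20%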;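 for inhibition: signal is fraction of cell area covered by stained E-selectin grains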;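 for nuclei count: 100% = median nuclei count of all wells on the same plate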); conditions: HUVEC TNFalpha-induced E-selectin immunofluorescence imaging, at 2 µM; inhibition: stronger effect = higher value; nuclei count: measured here: cell number, toxicity
# [4] = target: Voltage-gated potassium channel subunit beta-2 (Rattus norvegicus) (UniProt P62483); test: inhibitors of rat Kvbeta2 reductase activity – biochemical, NADPH fluorescence, primary screen (AID 622;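 active = fluorescence slope higher than the sample average by over 3 SD, cut at about -0.22 in these data, passing the limit was not always enough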;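 note: slope of raw intensity against log time taken from 70 to 1610 s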); conditions: recombinant KvBeta, 4-cyanobenzaldehyde reduction, at 10 µM, stronger effect = higher value
# Sequence of Voltage-gated potassium channel subunit beta-2 (Rattus norvegicus) (P62483 whole entry, looked up): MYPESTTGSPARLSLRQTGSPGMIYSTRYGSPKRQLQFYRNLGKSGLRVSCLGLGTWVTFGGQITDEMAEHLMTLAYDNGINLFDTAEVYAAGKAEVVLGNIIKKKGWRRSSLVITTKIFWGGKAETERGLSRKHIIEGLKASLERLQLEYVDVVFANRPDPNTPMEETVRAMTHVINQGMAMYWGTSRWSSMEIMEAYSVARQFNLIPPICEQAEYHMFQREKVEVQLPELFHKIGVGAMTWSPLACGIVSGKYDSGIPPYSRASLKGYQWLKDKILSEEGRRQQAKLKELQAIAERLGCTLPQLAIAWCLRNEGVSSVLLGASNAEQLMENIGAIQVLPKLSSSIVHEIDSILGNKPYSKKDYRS
# [5] = target: Voltage-gated potassium channel subunit beta-2 (Rattus norvegicus) (UniProt P62483); test: enhancers of rat Kvbeta2 NADPH turnover – biochemical, NADPH fluorescence, primary screen (AID 623;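 active = NADPH fluorescence slope more negative than the mean of all samples by about 3 SD, 99.7% confidence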;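 note: fluorescence intensity change per second fitted from 20 to 320 s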); conditions: Recombinant KvBeta, NADPH fluorescence decrease slope, 10 min; at 10 µM; stronger effect = lower value
# [6] = target: Alpha-2C adrenergic receptor (Homo sapiens) (UniProt P18825); test: compounds altering alpha2C-coupled GIRK flux – cell-based, HEK293 alpha2C/GIRK1/2, thallium flux, primary screen (AID 624;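 active = fluorescence slope after compound addition differing from the mean of all screened samples at 99.7% confidence, in either direction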;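 note: slope of fluorescence ratio to pre-addition baseline per second over 15 to 24 s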); conditions: thallium flux BTC fluorescence, at 10 µM, actives lie on both sides
# Sequence of Alpha-2C adrenergic receptor (Homo sapiens) (P18825 whole entry, looked up): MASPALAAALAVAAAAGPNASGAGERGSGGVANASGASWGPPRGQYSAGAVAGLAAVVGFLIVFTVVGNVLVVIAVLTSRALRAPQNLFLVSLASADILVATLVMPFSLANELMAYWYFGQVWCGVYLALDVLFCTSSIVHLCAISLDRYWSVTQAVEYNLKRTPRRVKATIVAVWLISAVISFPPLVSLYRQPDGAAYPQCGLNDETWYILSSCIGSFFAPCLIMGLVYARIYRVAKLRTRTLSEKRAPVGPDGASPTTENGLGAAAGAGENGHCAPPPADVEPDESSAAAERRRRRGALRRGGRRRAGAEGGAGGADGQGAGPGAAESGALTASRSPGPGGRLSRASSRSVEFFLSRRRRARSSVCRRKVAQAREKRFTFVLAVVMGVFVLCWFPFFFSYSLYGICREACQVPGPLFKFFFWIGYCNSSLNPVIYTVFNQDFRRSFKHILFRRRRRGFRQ
# [7] = blockers of RIG-like receptor reporter activation – cell-based, Sendai virus stimulus, luciferase, 10K MLSCN set, TLR/RLR signaling modifier project, primary screen (AID 602276;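 active = inhibition at or above 50% at 10 µM; inactive = inhibition below 50%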;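 note: firefly luciferase from ISG56 promoter only with Renilla not read in this screen; 0% = Sendai virus plus DMSO and 100% = medium plus DMSO without virus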); conditions: HEK293 RL24 IRF3 luciferase reporter, at 10 µM, stronger effect = higher value
# [8] = TLR3 IRF3 reporter activation blockers – cell-based, poly I:C stimulus, luciferase, 10K MLSCN set, primary screen (AID 602277;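 active = inhibition of the reporter signal at or above 50%; inactive = inhibition below 50%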); conditions: HEK293-TLR3 RL24 IRF3 luciferase reporter, at 10 µM, stronger effect = higher value
SMILES,cell count [1],inhibition [1],inhibition of aggregation [2],nuclei count [2] [%],inhibition [3],nuclei count [3] [%],fluorescence slope [4],NADPH fluorescence slope [5],slope [6],inhibition [7],inhibition [8]
COc1cc(C(=O)Nc2cc(C)ccn2)cc(OC)c1OC,298,-1.9% (inactive),4.3% (inactive),98.4,-87% (inactive),113,-0.472 (inactive),3.1e-06 (inactive),0.00568 (inactive),-4.57% (inactive),7.2% (inactive)
Cc1ncc(CSc2nc3ccccc3[nH]2)c(N)n1,920,11.9% (inactive),-17.1% (inactive),115,-37.5% (inactive),109,-0.606 (inactive),-9.7e-06 (inactive),0.00699 (inactive),4.12% (inactive),-10.7% (inactive)
CCn1c(SCC(=O)N2CCOCC2)nc2c(c1=O)SC(C)C2 (stereo not drawn),298,9.4% (inactive),21.4% (inactive),89.2,20% (inactive),93.4,-0.542 (inactive),-3.5e-06 (inactive),0.00531 (inactive),-5.39% (inactive),4.93% (inactive)
O=S(=O)(c1cccc(-c2nnco2)c1)N1CCCC1,453,0.5% (inactive),-4.5% (inactive),95.9,0.2% (inactive),108,-0.519 (inactive),-4.3e-05 (inactive),0.00457 (inactive),8.27% (inactive),13.9% (inactive)
O=C1C2C3C=CC(C3)C2C(=O)N1c1cccc(N2C(=O)C3C4C=CC(C4)C3C2=O)n1 (stereo not drawn),227,8.4% (inactive),-5.5% (inactive),109,-160% (inactive),137,-0.549 (inactive),-1.2e-05 (inactive),0.00682 (inactive),3.37% (inactive),21.6% (inactive)
CCOc1ccc(N2CC(C(=O)Nc3ccccc3OC)CC2=O)cc1 (stereo not drawn),663,-3.4% (inactive),-8.5% (inactive),89,-21.8% (inactive),126,-0.404 (inactive),2.8e-05 (inactive),0.00536 (inactive),5.76% (inactive),-2.71% (inactive)
Clc1cccc(N2CCN(Cc3nc(-c4ccccc4)no3)CC2)c1,716,-1.1% (inactive),8.5% (inactive),112,-43.3% (inactive),122,-0.541 (inactive),-9e-05 (inactive),0.00744 (inactive),2.81% (inactive),29.2% (inactive)
O=c1c(CN2CCN(Cc3ccccc3)CC2)coc2ccc(Cl)cc12,463,-1.6% (inactive),-1.1% (inactive),113,-69.1% (inactive),125,-0.41 (inactive),-0.000112 (inactive),0.00599 (inactive),-2.78% (inactive),4.22% (inactive)
CCn1c(SCC(=O)Nc2cccc(C)c2)nc2c(c1=O)SC(C)C2 (stereo not drawn),576,-3.4% (inactive),40.7% (inactive),85.6,-11.7% (inactive),86,-0.537 (inactive),-4.6e-05 (inactive),0.00615 (inactive),12.1% (inactive),25.9% (inactive)
O=C(c1ncn[nH]1)N1CCN(c2nc(-c3ccccc3)cs2)CC1,397,2.5% (inactive),2.5% (inactive),68.1,22.4% (inactive),111,-0.387 (inactive),-4.6e-06 (inactive),0.00549 (inactive),-1.81% (inactive),-36.8% (inactive)
Cc1cccc(-c2cc3nc(C)cc(NCCCN(C)C)n3n2)c1,399,-0.5% (inactive),-9.4% (inactive),114,-44.2% (inactive),98.7,-0.56 (inactive),-7.5e-05 (inactive),0.00413 (inactive),21% (inactive),9.1% (inactive)
c1ccc(C(Cc2nc(-c3ccccn3)no2)c2ccccc2)cc1,337,-8% (inactive),4% (inactive),110,-83.3% (inactive),100,-0.449 (inactive),-6.2e-05 (inactive),0.00562 (inactive),20.3% (inactive),14.4% (inactive)
CN(C)c1nc(N)nc(-c2nc3ccccc3s2)n1,824,-2.1% (inactive),-13.6% (inactive),97.7,-96.9% (inactive),122,-0.489 (inactive),-2.4e-05 (inactive),0.00639 (inactive),-26% (inactive),-41.6% (inactive)
